Bioassay records (PubChem)
Hits are enriched below; roughly 5.7% of the tested compounds scored in any of these assays.
PI4K2A inh – inhibitors of human PI4K2A | Q9BTU6 | purified PI4K2A, ADP-Glo luminescence, 1 h; stronger effect = lower value | activity change, negative = inhibition, % at 76.9 µM | 0.13% of 420,000 active | AID 1346378; in the data active = activity change below about -50%; inconclusive = mostly about -30% to -49%
Target sequence (Q9BTU6 whole entry, looked up): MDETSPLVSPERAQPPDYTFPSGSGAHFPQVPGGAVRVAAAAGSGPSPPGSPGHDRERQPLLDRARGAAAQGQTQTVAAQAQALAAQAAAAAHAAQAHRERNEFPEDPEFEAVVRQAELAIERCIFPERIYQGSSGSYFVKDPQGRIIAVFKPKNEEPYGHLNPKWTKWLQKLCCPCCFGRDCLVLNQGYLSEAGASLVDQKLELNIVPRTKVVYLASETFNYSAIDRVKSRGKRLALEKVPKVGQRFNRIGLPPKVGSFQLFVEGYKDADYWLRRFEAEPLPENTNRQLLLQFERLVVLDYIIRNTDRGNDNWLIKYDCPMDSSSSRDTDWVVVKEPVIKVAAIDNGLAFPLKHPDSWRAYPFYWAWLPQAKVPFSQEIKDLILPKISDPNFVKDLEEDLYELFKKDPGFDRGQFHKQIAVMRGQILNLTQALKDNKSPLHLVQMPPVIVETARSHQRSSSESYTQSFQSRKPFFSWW
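In this quantitative HTS, ADP production by PI4K2A was quantified luminescently after 1 h at ambient temperature; 100 microM adenosine served as plate-quality control.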
A549 tox – counter-screen for Nrf2 inhibitors: cytotoxicity in A549 cells; A549 ARE-Fluc cells, CellTiter-Fluor viability, 18-24 h; Potency, µM (doses to about 46 µM), most hits filed as inhibitors; 0.16% of 390,000 active; AID 504648
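A549 ARE-Fluc cells in 5% FBS OPTI-MEM, 5000 cells/well, rested 2 h then exposed to compounds in concentration-response for 18-24 h at 37 °C. Viability by CellTiter-Fluor fluorescence (Ex 405/Em 525) after 30 min; luciferase luminescence (BugLite, 15 min, RT) read afterwards.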
KB-3-1 tox – KB-3-1 parental cell cytotoxicity. KB-3-1 viability, CellTiter-Glo ATP luminescence, 72 h. Potency, µM (titrated, usually from 46.1 µM), hits mostly cytotoxic. 1.4% of 400,000 active; also: nearly all actives have a fitted effect of over 60% in size
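Cytotoxicity measured as CellTiter-Glo luminescence after 72 h at 37 C. Compound titrations were pinned onto drug-naive KB-3-1 parental adenocarcinoma cells grown in DMEM with 10% FBS, and normalized data fitted to concentration-response curves.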
KB-V1 MDR tox – KB-V1 MDR subline cytotoxicity. Potency, µM (titrated, usually from 46.1 µM), hits mostly cytotoxic. KB-V1 MDR cells viability, CellTiter-Glo, 72 h. 3.4% of 400,000 active; also: nearly all actives have a fitted effect of over 60% in size
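KB-V1 MDR subline cells in DMEM (phenol-red free, 10% FBS) exposed to compounds in qHTS concentration series for 72 h at 37 degrees C. Viability read by CellTiter-Glo luminescence; concentration-effect curves fitted after normalization and correction.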
Nrf2 block – blocks Nrf2 signaling | A549 ARE-Fluc reporter, luciferase luminescence, 18-24 h | 2.1% of 360,000 active | Potency, µM (top dose mostly 46 µM), hits mostly inhibitors; also: nearly all actives have a fitted effect of over 60% in size
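In this cell-based qHTS, ARE-driven firefly luciferase in A549 cells reports Nrf2 activity; the luminescent signal after BugLite lysis is the measured value, with a prior CellTiter-Fluor read for cell health.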
Giardia kill – kills Giardia lamblia; activity change, % at 7.66 µM, hits read low; 0.15% of 340,000 active; Giardia lamblia trophozoite viability; in the data active = activity change below about -80%; inconclusive = between about -30% and that limit;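 also: parasites exposed to compound for two days anaerobically before the ATP read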
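Each well holds 100 Giardia trophozoites and compound. After two days (48 hrs) at 37 deg C in anaerobic conditions, ATP is quantified by luminescence.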
A number is an active result; i = inactive; ? = inconclusive; nt = not tested or not shown; [ ] = dose if it differs, or a comment. Unless noted, calls follow the shape of the dose curve; as a rule, active = well fitted curve in the direction sought with a large enough effect; inconclusive = small, poorly fitted or top-dose-only effect, or another doubt; inactive = no such curve, though single readings can be large; an effect the other way counts as inactive or inconclusive.

SMILES	PI4K2A inh	A549 tox	KB-3-1 tox	KB-V1 MDR tox	Nrf2 block	Giardia kill
Cc1n[nH]c(C)c1S(=O)(=O)NCCc1cccc(F)c1	i	nt	nt	nt	nt	nt
COc1ccc(Cl)cc1NC(=O)COC(=O)c1c(-c2ccccc2)noc1C	i	i	i	?	10.3µM	i
Cc1noc(C)c1-c1ccc2ncnc(NCc3cccc(-c4ccccc4)c3)c2c1	nt	i	nt	nt	7.31µM	nt
O=C(c1ccc(Oc2ccc(C(F)(F)F)cn2)cc1)N1CCN(c2ccccc2)CC1	i	i	?	21µM	nt	i
CCCN1CNc2c(c(=O)[nH]c(=S)n2CCc2cc(C)ccc2C)C1	nt	i	nt	nt	i	i
OC[C@H]1O[C@@H](n2cnc3c(=S)nc[nH]c32)[C@H](O)[C@@H]1O	i	nt	nt	nt	nt	nt
CC(C)CNS(=O)(=O)CC1NCc2cc3c(cc21)OCO3 (stereo not drawn)	i	nt	nt	nt	nt	nt
O=C(CCc1ccccc1)N[C@H]1[C@H](OC(=O)c2cnccn2)CCC[C@]12C(=O)N(Cc1ccccc1)c1ccccc12	i	nt	nt	nt	nt	nt
COc1cccc(-n2c(CN3CCN(c4cccc(C)c4)C(C)C3)nc3ccc([N+](=O)[O-])cc3c2=O)c1 (stereo not drawn)	i	i	i	i	i	i
Brc1ccc2oc3c(N4CCOCC4)ncnc3c2c1	i	i	i	16.4µM	i	i
O=C(Cn1ncc2ccsc2c1=O)N1CCN(c2ccccc2F)CC1	i	i	i	i	i	nt
CCC(=O)NC(c1ccco1)c1cc(Cl)c2c(c1O)NCCC2 (stereo not drawn)	nt	i	nt	nt	i	nt
O=C(NC1CCCC1)C(c1ccsc1)N(Cc1ccccc1)C(=O)Cc1cccs1 (stereo not drawn)	i	i	i	4.6µM	i	i
CCOC(=O)[C@@]12CN(C(=O)OC(C)(C)C)CC=C1N(Cc1ccc(OC)cc1)C(=O)[C@H]2CC(=O)NCCCCc1ccccc1	i	nt	nt	nt	nt	nt
Cn1c(C(c2cc3ccccc3n2C)c2cc3ccccc3n2C)cc2ccccc21	nt	nt	18µM	?	nt	nt
CC1=Nc2cc(C(=O)NCCCOC(C)C)ccc2Sc2ccc(C)cc21	i	i	2.9µM	4.1µM	23µM	i
COc1ccc(CC(C)N2CCN(c3cccc(C(F)(F)F)c3)CC2)cc1OC (stereo not drawn)	i	i	i	18.4µM	i	i
CC(C)(C)NC(=O)C(c1ccc(-c2ccccc2)cc1)n1c(=O)c(-c2cc3ccccc3[nH]2)nc2ccccc21 (stereo not drawn)	i	nt	?	i	nt	nt
O=C(OCc1ccccc1)N1CCN(C(c2ccnc3ccccc23)c2nnnn2-c2ccc3c(c2)OCCO3)CC1 (stereo not drawn)	i	nt	23µM	?	nt	nt
COc1ccccc1NS(=O)(=O)c1cc(C(=O)N2CC(C)CC(C)C2)ccc1C (stereo not drawn)	i	i	i	2.3µM	?	i
Cc1ccc(S(=O)(=O)Nc2c(NC3CCCCC3)c3ccccc3oc2=O)cc1	i	i	?	i	?	i
CCOC(=O)C1=C(C)C(c2ccccc2OC)NC(=S)N1 (stereo not drawn)	i	i	i	23µM	i	i
O=C(Nc1ccc2ccccc2c1)N1CCCN(CCOc2ccccc2)CC1	i	i	?	15µM	i	i
Cc1nc(SCC(=O)NCC2COc3ccccc3O2)c2c(C)c(C)sc2n1 (stereo not drawn)	i	i	?	i	21µM	i
Cc1cc(/C=N/n2cnnc2)c(C)n1-c1ccccc1	i	i	3.26µM	5.8µM	nt	i
SMILES	PI4K2A inh	A549 tox	KB-3-1 tox	KB-V1 MDR tox	Nrf2 block	Giardia kill
CC(=O)C[n+]1cccc2cc(Cl)ccc21	nt	nt	i	i	nt	nt
C=CCNC(=O)C1CC1(c1ccc(C)cc1)c1ccc(C)cc1 (stereo not drawn)	i	i	i	?	?	i
Brc1ccc(OCCOCCOc2cccc3cccnc23)cc1	i	i	i	18µM	i	i
c1ccc(CSc2nc3ccccc3[nH]2)cc1	i	i	i	i	i	i
Cc1oc(-c2ccc(Cl)cc2)nc1CN1CCC(C(=O)NCc2cccnc2)CC1	i	i	i	i	i	i
O=C(NCc1nnc(SCc2ccc(F)cc2)n1-c1ccc(F)cc1)C12CC3CC(CC(C3)C1)C2	i	i	23µM	?	?	i
CC(C)(C)NC(=O)C(c1ccco1)N(C(=O)Cn1nnc(-c2ccc(F)cc2)n1)c1ccccc1 (stereo not drawn)	i	i	?	3.66µM	nt	i
CC(C)CCNC(=O)C(c1ccco1)N(CCCO)C(=O)Cn1nnc(-c2ccc(F)cc2)n1 (stereo not drawn)	i	i	i	i	i	i
CN(CC(=O)Nc1cc(S(=O)(=O)N2CCCC2)ccc1Cl)Cc1cccs1	i	i	i	i	25.9µM	i
COc1ccc(NS(=O)(=O)c2cc(N/C(=N\S(=O)(=O)c3ccccc3)c3ccc(F)cc3)ccc2Cl)cc1	i	i	21µM	21µM	?	i
Cc1ccccc1C(=O)Nc1cccc(C(=O)OCc2cc(=O)n3c(C)csc3n2)c1	i	i	nt	nt	nt	nt
Cc1cc(C)cc(NC(=O)CSc2nnc(-c3ccccc3C)o2)c1	i	i	i	12µM	?	i
Cc1ccc(C(=O)N(Cc2ccc(N(C)C)cc2)Cc2ccco2)cc1	i	i	nt	nt	?	nt
CCOc1ccccc1CNc1ncnc2ccc(-c3c(C)noc3C)cc12	i	i	?	i	16.4µM	i
O=C(Nc1ccc(F)cc1Cl)C1CCCN1S(=O)(=O)c1cccc2cccnc12 (stereo not drawn)	i	nt	nt	nt	nt	nt
c1ccc(-c2cn3nc(-c4ccccc4)cnc3n2)cc1	i	i	i	i	?	i
COc1ccc([C@H](C#Cc2ccccc2)CC(=O)O)cc1OC1CCCC1	i	nt	nt	nt	nt	nt
CCCC(=O)N1CCN(c2nnc(-c3ccccc3)c3ccccc23)CC1	i	i	i	i	i	i
CCC[C@@H](/C=C/C(=O)OC(C)(C)C)Sc1ccc(N)cc1	i	nt	nt	nt	nt	nt
O=C(NCC1OCCc2ccccc21)c1ccc(NC(=O)c2ccc(Cl)cc2)cc1 (stereo not drawn)	i	?	?	?	20.6µM	i
CC[C@]1(c2ccccc2OC)ON(c2ccccc2C(F)(F)F)C1=O	i	i	23µM	?	i	i
Cc1nn(-c2ccccc2)c(Cl)c1CN(C(=O)CCl)c1cccc2ccccc12	i	i	18µM	?	i	i
COc1ccc(OCCCn2c(CCNC(=O)C3CCCCC3)nc3ccccc32)cc1	nt	i	i	i	?	i
Cc1ccc(CN2CCN(CC(=O)NCCCN3CCN(c4ccc(F)cc4)CC3)C2=O)cc1	i	i	16µM	i	?	i
Cc1ccc(C(=O)Oc2coc(CSc3nnc(NC(=O)C4CC4)s3)cc2=O)cc1	i	i	i	i	21µM	i
SMILES	PI4K2A inh	A549 tox	KB-3-1 tox	KB-V1 MDR tox	Nrf2 block	Giardia kill
COC(=O)Cn1c(CN2CCN(c3ccc(F)cc3)CC2)nc2c1c(=O)n(C)c(=O)n2C	i	i	?	i	18µM	i
COC(=O)CSc1nnc(-c2ccc(NS(=O)(=O)c3ccc(C(C)(C)C)cc3)cc2)o1	i	nt	nt	nt	nt	nt
CN(Cc1ccc(Cl)cc1)C(=O)CCl	i	?	16µM	?	?	i
Cc1ccc(S(=O)(=O)N2CCN(c3nc(-c4cccs4)nc4c3ncn4COC(=O)C(C)(C)C)CC2)cc1	nt	i	nt	nt	i	i
CN(C)c1nc(NC(C)(C)C)nc(SCC(=O)Nc2ccccc2)n1	i	i	i	8.2µM	?	i
OC1CCCN(c2c3c(nc4cc(-c5cccc(Cl)c5)nn24)CCC3)C1 (stereo not drawn)	i	i	i	16µM	4.6µM	i
CCNC(=S)NNC(=O)c1cc(-c2ccc(OCC)cc2)nc2ccccc12	i	i	?	i	nt	-81
O=C(NCc1ccco1)c1ccc(COc2cccc3ccccc23)cc1	i	i	i	20.6µM	16.4µM	i
CC(=O)Nc1ccc(S(=O)(=O)Oc2ccc(C(=S)N3CCCCC3)cc2)cc1	i	i	i	?	21µM	i
